In PubChem BioAssay (Tox21):
Where “and” joins values, the source holds several entries; their conditions need not be identical. Equal values may be shown once. Inconclusive results are not listed. Where a call stands in place of a potency, no number is given. A structure can be active in one record and inactive in another. Calls of active or inactive are those of the source. The call rests on the fitted dose curve.

Molecular target: Retinoic acid receptor RXR-alpha (Homo sapiens) (UniProt P19793)
Assay: qHTS assay to identify small molecule agonists of the RXR signaling pathway (AID 1159527); further: nearly all actives have a fitted effect of over 35% in size
Details: HEK293T RXRa-UAS-bla, beta-lactamase ratio, 16 h; series mostly up to 35.3 µM
Text: U.S. Tox21 Program National Center for Advancing Translational Sciences [NCATS] NIH Chemical Genomics Center [NCGC] U.S. Environmental Protection Agency [EPA] National Institutes of Environmental Health Sciences [NIEHS] National Toxicology Program [NTP] U.S. Food and Drug Administration [FDA] Tox21 Assay Overview: The Retinoid X receptor (RXR), a nuclear hormone receptor expressed in liver, spleen, placenta, epidermis, central nervous system. These receptors are able to form homo and heterodimers with other nuclear receptors and due to this heterodimerizing ability, RXR functions as master regulators producing diverse physiological effects. Three subtypes of RXR exist; alpha, beta and gamma. Retinoid X receptor alpha (RXR-alpha) has potential roles in metabolic signaling pathways, skin alopecia, dermal cysts, cardiac development, insulin sensitization etc. Therefore screening environmental chemicals on RXR-alpha signaling can be used for the studies focused on such therapeutic applications. For quantification of RXR-alpha ligands signaling, GeneBLAzer RXR alpha-UAS-bla HEK 293T (Life Technologies, Carlsbad, CA) cells containing a beta-lactamase reporter-gene under control of Retinoid X receptor-alpha response element were used to screen Tox21 10K library.
Tox21 Assay Protocol Summary: RXR-alpha HEK 293T cells were dispensed at 2,000 cells/6 uL of assay medium containing 2% charcoal-stripped FBS using a Multidrop Combi (ThermoFisher Scientific, Waltham, MA) dispenser. The assay was performed in black wall/clear-bottom 1536-well plates (Greiner Bio-One North America Inc. Monroe, NC). 9-cis retinoic acid was used as a positive control in the agonist mode screen. After the assay plates were incubated at 37 C and 5% CO2 for 5 hr, 23 nL of compounds dissolved in DMSO, positive controls or DMSO only were transferred to the assay plate by a Pintool station (Kalypsys, San Diego, CA). The assay plates were incubated at 37 C and 5% CO2 for 16 hr. One uL of LiveBLAzer B/G FRET substrate (Life Technologies) was added using a Flying Reagent Dispenser (Aurora Discovery, San Diego, CA) and the plates were incubated at room temperature for 2 hr. Fluorescence intensity (405 nm excitation, 460/530 nm emission) was measured using an Envision plate reader (PerkinElmer, Shelton, CT).
Potency means the concentration at half of the fitted maximal effect.

Sequence of Retinoic acid receptor RXR-alpha (Homo sapiens) (P19793 whole entry, looked up): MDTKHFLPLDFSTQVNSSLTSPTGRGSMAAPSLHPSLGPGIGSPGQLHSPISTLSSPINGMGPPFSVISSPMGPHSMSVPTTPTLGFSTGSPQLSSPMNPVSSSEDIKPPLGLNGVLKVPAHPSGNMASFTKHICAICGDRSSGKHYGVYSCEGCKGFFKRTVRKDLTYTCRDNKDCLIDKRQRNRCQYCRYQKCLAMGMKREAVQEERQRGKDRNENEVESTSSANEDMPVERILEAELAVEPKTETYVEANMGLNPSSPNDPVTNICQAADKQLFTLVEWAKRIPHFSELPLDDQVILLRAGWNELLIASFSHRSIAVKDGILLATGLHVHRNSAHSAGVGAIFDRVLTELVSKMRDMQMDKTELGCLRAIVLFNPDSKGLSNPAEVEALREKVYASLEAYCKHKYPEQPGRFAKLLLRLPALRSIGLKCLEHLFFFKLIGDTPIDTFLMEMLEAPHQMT

| Structure (SMILES) | Potency |
| --- | --- |
| CC1(C)C(O)C(C)(C)C1O (stereo not given) | inactive |
| ClC(Cl)(Br)Br | inactive |
| O=C(O)CNC(=O)c1ccc([N+](=O)[O-])cc1 | inactive |
| CCCN1CCCC[C@H]1C(=O)Nc1c(C)cccc1C | inactive |
| COc1c(N2C[C@@H]3CCCN[C@@H]3C2)c(F)cc2c(=O)c(C(=O)O)cn(C3CC3)c12 | inactive |
| COC(=O)C1=C(C)NC(C)=C(C(=O)OC)C1c1ccccc1[N+](=O)[O-] | inactive |
| O=c1n(CCO)c(=O)n(CCO)c(=O)n1CCO | inactive |
| Nc1cc(=O)[nH]c(N)n1 | inactive |
| N=C(N)c1ccc2cc(OC(=O)c3ccc(N=C(N)N)cc3)ccc2c1 | inactive |
| CCN(CC)CCOCCOC(=O)C1(c2ccccc2)CCCC1 | inactive |
| CCCN(CCC)CCc1cccc2c1CC(=O)N2 | inactive |
| CCOC(=O)CC(C)=O | inactive |
| Brc1c(NC2=NCCN2)ccc2nccnc12 | inactive |
| COC(=O)c1c(Cl)c(Cl)c(C(=O)OC)c(Cl)c1Cl | inactive and 5.49 µM (active) |
| OC1CCCCC1c1ccccc1 (stereo not given) | inactive |
| Nc1c[n+](N2CCOCC2)no1 | inactive |
| CCCCOCCOCCOCc1cc2c(cc1CCC)OCO2 | inactive |
| CC(=O)c1ccccc1O | inactive |
| C[C@H](NC(CCc1ccccc1)C(=O)O)C(=O)N1CCC[C@H]1C(=O)O (stereo not given in full) | inactive |
| COCCc1ccc(OCC(O)CNC(C)C)cc1 (stereo not given) | inactive |

| Structure (SMILES) | Potency |
| --- | --- |
| FC(F)OC(Cl)C(F)(F)F (stereo not given) | inactive |
| O=C1CCCC(=O)C1 | inactive |
| Cc1nc2c([nH]1)c(=O)n(C)c(=O)n2Cc1ccco1 | inactive |
| CCCCCCOC(=O)CCCCC(=O)OCCCCCC | inactive |
| COc1nc(N)nc2c1ncn2[C@@H]1O[C@H](CO)[C@@H](O)[C@@H]1O | inactive |
| CCCCOCCOCCOCCCC | inactive |
| Oc1ccc(C2CNCCc3c2cc(O)c(O)c3Cl)cc1 (stereo not given) | inactive |
| O=C1OC(=O)C2CCCCC12 (stereo not given) | inactive |
| CC(=O)OCC(=O)[C@@]1(O)CC[C@H]2[C@@H]3CCC4=CC(=O)CC[C@]4(C)[C@H]3C(=O)C[C@@]21C | inactive |
| CCc1cccc2c(CCO)c[nH]c12 | inactive |
| CCc1ccc(O)c(OC)c1 | inactive |
| C=CCS(=O)(=O)O | inactive |
| CCOc1ccc(C(=O)OCCN(CC)CC)cc1 | inactive |
| CC(C[N+](C)(C)C)OC(N)=O (stereo not given) | inactive |
| FC1(F)C(F)(F)C(F)(F)C2(F)C(F)(F)C(F)(F)C(F)(F)C(F)(F)C2(F)C1(F)F (stereo not given) | inactive |
| CC(C(=O)O)c1ccc(CC2CCCC2=O)cc1 (stereo not given) | inactive |
| CN1N=C(C(N)=O)CCC1=O | inactive |
| OCCOc1ccc(OCCO)cc1 | inactive |
| COC(=O)c1ccc(C)cc1C1=NC(C)(C(C)C)C(=O)N1 (stereo not given) | inactive |
| NC(=O)c1ccc([N+](=O)[O-])cc1 | inactive |
